According to PubChem BioAssay AID1851 (National Center for Advancing Translational Sciences (NCATS), 2009):
Where “and” joins values, the source holds several entries; their conditions need not be identical. Equal values may be shown once. The campaign covered roughly 16,000 compounds. About 4,000 (25%) were called active. Not shown: some 26% with an inconclusive outcome. A selection follows. Values without a mark were called inactive. The call rests on the fitted dose curve; in most records, active means well fitted curve in the direction sought with a large enough effect; inconclusive means small, poorly fitted or top-dose-only effect, or effect the other way; inactive means no such curve, though single readings can be large or run the other way.

molecular target: Cytochrome P450 2C9 (Homo sapiens) (UniProt P11712); assay: Cytochrome panel assay with activity outcomes; settings: recombinant CYP, pro-luciferin dealkylation, luminescence, p450-cyp2c9; series mostly up to 57.1 µM; activity, negative = inhibition: at the top concentration
On the % scale 0 is the no-effect control and ±100 the full control effect.

Chain of Cytochrome P450 2C9 (Homo sapiens) (P11712 whole entry, looked up): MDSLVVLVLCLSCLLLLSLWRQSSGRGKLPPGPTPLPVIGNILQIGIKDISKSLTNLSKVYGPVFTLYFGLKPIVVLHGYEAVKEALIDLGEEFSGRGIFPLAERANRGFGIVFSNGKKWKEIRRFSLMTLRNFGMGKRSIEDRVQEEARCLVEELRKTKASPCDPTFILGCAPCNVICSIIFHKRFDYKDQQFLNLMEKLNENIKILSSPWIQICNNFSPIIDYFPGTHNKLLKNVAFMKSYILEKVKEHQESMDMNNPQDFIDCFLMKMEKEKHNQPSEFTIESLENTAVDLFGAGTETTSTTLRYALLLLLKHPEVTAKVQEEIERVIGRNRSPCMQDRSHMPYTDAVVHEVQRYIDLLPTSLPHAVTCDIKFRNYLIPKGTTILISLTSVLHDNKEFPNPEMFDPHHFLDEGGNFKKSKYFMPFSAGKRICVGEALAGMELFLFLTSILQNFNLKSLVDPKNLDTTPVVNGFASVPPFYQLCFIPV

| SMILES | AC50 | activity, negative = inhibition |
| --- | --- | --- |
| CCNC(=S)NNC(=O)c1cc(C2CC2)nc2ccccc12 | 2 µM (active) |  |
| C=CCn1c(SCC(=O)Nc2c(C)n(C)n(-c3ccccc3)c2=O)nc2sc(C)c(-c3ccccc3)c2c1=O | 14.1 µM (active) |  |
| Cc1ccc(C(=O)C(OC(=O)CN2C(=O)c3ccccc3C2=O)c2ccccc2)cc1 (stereo unspecified) |  | -20.4% |
| O=S(=O)(NCc1cc(-c2ccccc2)no1)c1ccc(Cl)cc1 |  | -25.6% |
| COc1cccc(-c2noc(Cn3nc(C)c([N+](=O)[O-])c3C)n2)c1 | 4.47 µM (active) |  |
| CSCC[C@@H]1NC(=O)C/C=C\[C@@H](C)COC(=O)[C@@H](C)COC1=O |  | 14.5% [at 11.4 µM] |
| O=C(O)[C@@H]1[C@@H](C(=O)NCc2ccccn2)[C@@H]2C=C[C@@H]1O2 |  | 1.33% [at 11.4 µM] |
| CCOC(=O)C1=C(O)/C(=C/c2cc(OC)c(OC)c(OC)c2)N=C1C |  | -28.9% |
| CCCC(=O)Nc1nnc(SCC(=O)NCc2cccs2)s1 |  | -19.5% |
| CCOC(=O)c1c(C)oc2c1c(C=NC1CCS(=O)(=O)C1)c(O)c1ccccc12 (stereo unspecified) |  | -4.9% |
| O=C(O)CCC(=O)Nc1ccc(C(=O)N2CCCCC2)cc1 |  | 6.15% |
| COC(=O)C(C(=O)OC)C(C[N+](=O)[O-])c1ccc(OC)c(OC)c1 (stereo unspecified) |  | -6.55% |
| C[N+](C)(C)CCCCCNCC12CC3CC(CC(C3)C1)C2 |  | -2.76% |
| Cc1nc2nc[nH]n2c(=O)c1NC(=O)CC12CC3CC(CC(C3)C1)C2 |  | -28.9% |
| CCC/C=C(\CCC)C(NC(=O)c1ccc(C(=O)OC)cc1)c1ccc(C(=O)OC)cc1 (stereo unspecified) | 2 µM (active) |  |
| CCOc1cc2[nH]c(=S)n(CCC(=O)N3CCc4ccccc4C3)c(=O)c2cc1OCC | 17.8 µM (active) |  |
| O=C1Nc2ccccc2C1=Nc1ccc(S(=O)(=O)Nc2nccs2)cc1 |  | 8.43% [at 11.4 µM] |
| Cc1ccc(CCN2CC(C(=O)NC3CCCC3)CC2=O)cc1 (stereo unspecified) |  | -15.5% |
| C=CCn1c(SCC(=O)N2CCc3ccccc3C2)nc2ccccc2c1=O | 0.2 µM (active) |  |

| SMILES | AC50 | activity, negative = inhibition |
| --- | --- | --- |
| CC1=C/C(=N/O)C([C@H]2C=C(C)CC(C)(C)[C@@H]2O)C(C)(C)C1 (stereo partly specified) | 2.51 µM (active) |  |
| CC(=O)OC[C@H]1O[C@@H](O/N=C(\C)CCN2CCc3nc(-c4ccccc4)c(-c4ccccc4)cc3C2)[C@H](OC(C)=O)[C@@H](OC(C)=O)[C@H]1OC(C)=O |  | 4.27% [at 11.4 µM] |
| Cc1cc(C)c(S(=O)(=O)N2CCN(c3ccc([N+](=O)[O-])c(NCC4CCCO4)c3)CC2)c(C)c1 (stereo unspecified) | 2 µM (active) |  |
| COC(=O)CSc1cc(C(F)(F)F)nc(-c2ccccn2)n1 |  | -26% |
| CNc1cc(-c2ccccc2C(F)(F)F)ncn1 |  | 22.5% [at 2.29 µM] |
| Oc1c(C(O)(c2ccccc2)c2ccc3ccccc3c2O)ccc2ccccc12 | 0.794 µM (active) |  |
| c1cncc(-c2nccc(NCc3cccs3)n2)c1 | 0.398 µM (active) |  |
| COCCNc1ncnc2ccc(-c3ccccc3C(F)(F)F)cc12 |  | 11% [at 2.29 µM] |
| CC1(C)S[C@@H]2[C@H](NC(=O)[C@@H](N)c3ccc(O)cc3)C(=O)N2[C@H]1C(=O)O |  | 17% [at 25.6 µM] |
| Cn1cc(-c2nc3cnc(Oc4ccccc4)nc3n(C)c2=O)c2ccccc21 |  | 9.76% |
| Cc1c(S(=O)(=O)O)ccc(N=Nc2c(O)c(C(=O)O)cc3ccccc23)c1Cl |  | -11.1% [at 11.4 µM] |
| Cn1c(=O)c2[nH]c([C@@H]3CC(=O)C[C@H](c4nc5c([nH]4)c(=O)n(C)c(=O)n5C)N3)nc2n(C)c1=O |  | 2.38% [at 11.4 µM] |
| CC(C)NC1(C(N)=O)CCN(Cc2ccccc2)CC1 |  | -5.53% [at 11.4 µM] |
| Cc1nc2cnc(N(C)C)nc2n(CCC#N)c1=O |  | 21.7% |
| O=C1C2CCCN2c2ccc(S(=O)(=O)N3CCOCC3)cc2N1Cc1cccc(C(F)(F)F)c1 (stereo unspecified) | 5.01 µM (active) |  |
| Cc1ccc(Cc2c(C)nc3nc(SCC(=O)NCc4ccco4)nn3c2C)cc1 | 10 µM (active) |  |
| O=C(CSCc1ccccc1)Nc1cccc(C(=O)Nc2ccccc2C(=O)O)c1 | 0.447 µM (active) |  |
| COc1ccc2cc3cc(C(=O)NCc4ccccn4)oc3nc2c1 | inactive |  |
| CC[C@@]1(O)C(=O)OCc2c1cc1n(c2=O)Cc2cc3c(CN(C)C)c(O)ccc3nc2-1 |  | -1.39% [at 11.4 µM] |

| SMILES | AC50 | activity, negative = inhibition |
| --- | --- | --- |
| COC(=O)[C@@]1(Cc2ccc(F)cc2)[C@H]2c3cc(C(=O)N4CCCC4)n(Cc4ccc(OC(F)(F)F)cc4)c3C[C@H]2CN1C(=O)c1ccccc1 | 6.31 µM (active) |  |
| CCOc1ccc(NC(=O)N2CCC(C(N)=O)(N3CCCCC3)CC2)cc1 |  | -18.2% |
| CCOC(=S)NC(=O)c1sc2ccccc2c1Cl | 0.0631 µM (active) |  |
| CCCCCCCCC(=O)N/N=C/c1ccccn1 |  | -23.2% |
| N[C@H](C(=O)O)[C@H](N)C(=O)O |  | 17.2% [at 11.4 µM] |
| O=C1[C@@H]2[C@@H](C(=O)N1c1ccc(OCc3ccccc3)cc1)[C@@H]1c3ccccc3[C@@H]2[n+]2ccccc21 |  | 0.978% [at 11.4 µM] |
| CC(C)(C)c1ccccc1OCCN1CCCC1 |  | 8.57% |
| CC(C)(C)N1C(=O)[C@H]2[C@@H]3[C@H](O)[C@H](O)CC(=O)[C@H]3CC[C@H]2C1=O |  | 6.8% [at 11.4 µM] and 2.7% [at 11.4 µM] |
| CCCC[C@]1(C2CCCC2)Cc2cc(OCC(=O)O)c(Cl)c(Cl)c2C1=O | 2.51 µM (active) |  |
| CC1(C)CCC=[N+]1[O-] |  | 11.1% |
| COc1cccc(OC)c1/C(O)=C(\C#N)c1nc2ccccc2[nH]1 | 11.2 µM (active) |  |
| CCc1ccc(Nc2ncccc2C#N)cc1 | 17.8 µM (active) |  |
| O=c1c(C=Nc2ccc(Oc3ccccc3)cc2)c[nH]n1-c1cccc(Cl)n1 | 6.31 µM (active) |  |
| CCc1ccc(NC(=O)c2cc(C(C)C)on2)cc1 |  | -27.1% |
| CCOC(=O)N1CCN(C(=O)c2oc3ccc(S(=O)(=O)N4CCCCC4)cc3c2C)CC1 | 10 µM (active) |  |
| Cc1ccccc1NC(=O)OCc1cn(-c2ccc(Cl)cc2)nn1 |  | -27.3% |
| COCCn1c(=O)c(-c2cccs2)nc2cnc(Oc3ccc(OC)cc3)nc21 | 5.01 µM (active) |  |
| COCCCNC(=O)c1c(N)n(/N=C/c2ccccn2)c2nc3ccccc3nc12 | 5.62 µM (active) |  |
